In the library only some 1.3% were active in any assay of this set; here they are far more common.
NCOA2 inhibitor: human SRC2 (NCOA2) inhibition. HEK293 GAL4-SRC2 luciferase reporter, luminescence. hit rate 0.17% among 370,000. Q15596. inhibition, % at 9 µM;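 active = inhibition above the mean inhibition of all tested compounds plus 3 SD, set per campaign, cut at about 52% in these data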
Gli-Sufu block: Gli-Sufu pathway antagonism; inhibition, % at 5 µM; hit rate 0.74% among 340,000; Sufu-KO-LIGHT fibroblasts, Gli luciferase reporter luminescence;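 active = inhibition above about 55%, limit read from the data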
NCOA3 inh: inhibits human SRC3 coactivator. hit rate 0.17% among 360,000. inhibition, % at 3.6 µM. HEK293 GAL4-SRC3 luciferase reporter, luminescence;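 active = inhibition above a per-campaign cutoff, the mean of all compounds plus 3 SD, cut at about 60% in these data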;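 also: higher means less SRC3-driven luciferase light from the GAL4 reporter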
SRC1 inh: inhibits human SRC1 coactivator. Q15788. HEK293 GAL4-SRC1 luciferase reporter, luminescence. inhibition, % at 3.6 µM. hit rate 0.12% among 360,000;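 active = inhibition above the campaign mean plus 3 SD, with each screening campaign given its own cutoff, cut at about 60% in these data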
NR2F2 inh: inhibitors of human COUP-TFII (NR2F2); P24468; HEK293T NGFI-A luciferase reporter, luminescence; inhibition, % at 8.6 µM; hit rate 0.7% among 370,000;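 active = inhibition above a per-plate cutoff, mean inhibition of test wells between control levels plus 3 SD, cut at about 38% in these data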;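 also: cells cotransfected with COUP-TFII expression vector driving the NGFI-A reporter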
LRH-1 inv ag: NR5A2 inverse agonism in reporter assay; O00482; HEK293T StAR-luciferase reporter, LRH-1 transfected, 24 h; inhibition, % at 3.6 µM; hit rate 0.13% among 360,000; AID 602396;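 active = inhibition above the mean inhibition of all tested compounds plus 3 SD, cut at about 73% in these data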
Gli antag conf: confirmation of Gli-SUFU pathway antagonists; hit rate 40% among 2,500; shares compounds with Gli-Sufu block; inhibition, % at 5 µM; AID 602428; Sufu-KO-LIGHT cells, Gli luciferase reporter, luminescence;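 active = mean inhibition at 5 µM reaching about 45%, limit read from the data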
SufuKO cytotox: counter-screen for Gli-SUFU antagonists: cytotoxicity; shares compounds with Gli-Sufu block; Sufu-KO-LIGHT cells cytotoxicity, ATP luminescence; cytotoxicity, % at 5 µM; hit rate 32% among 2,500; AID 651994;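 active = mean cytotoxicity at 5 µM above about 25%, limit read from the data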;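 also: cells exposed to compound overnight for roughly 16 to 18 hours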
Wnt3a counter: Wnt3a reporter inhibition counter-screen | shares compounds with Gli-Sufu block | Wnt-LIGHT cells, Wnt3a-driven luciferase reporter, luminescence | inhibition, % at 6.25 µM | hit rate 20% among 2,500;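 active = mean inhibition above about 25%, limit read from the data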
Hits are given with their value.

C=CCNC1=C(Cl)C(=O)c2ccccc2C1=O was read as NCOA2 inhibitor inactive, Gli-Sufu block 55.7, NCOA3 inh inactive, SRC1 inh inactive, NR2F2 inh inactive, LRH-1 inv ag inactive, Gli antag conf inactive, SufuKO cytotox inactive and Wnt3a counter 78.7.
`Cc1ccc(-c2cn(-c3ccc(SC(F)F)cc3)c3[n+]2CCC3)cc1` gave NCOA2 inhibitor inactive, Gli-Sufu block 76, NCOA3 inh inactive, SRC1 inh inactive, NR2F2 inh inactive, LRH-1 inv ag inactive, Gli antag conf 80, SufuKO cytotox 39 and Wnt3a counter inactive.
Nc1cc2c3c(cccc3c1)C(=O)N(CCN1CCCC1)C2=O was read as NCOA2 inhibitor inactive, Gli-Sufu block inactive, NCOA3 inh inactive, SRC1 inh inactive, NR2F2 inh inactive and LRH-1 inv ag inactive.
Screening COc1ccc(C(=O)C(c2ccccc2)N2CCOCC2)cc1 (stereo unspecified) returned NCOA2 inhibitor inactive, Gli-Sufu block inactive, NCOA3 inh inactive, SRC1 inh inactive, NR2F2 inh inactive and LRH-1 inv ag inactive.
For CCOC(=O)c1cc(NC(=O)COc2ccc([N+](=O)[O-])cc2)cc(C(=O)OCC)c1 the results were NCOA2 inhibitor inactive, Gli-Sufu block 63, NCOA3 inh inactive, SRC1 inh inactive, NR2F2 inh inactive, LRH-1 inv ag inactive, Gli antag conf inactive, SufuKO cytotox inactive and Wnt3a counter inactive.
CCOc1ccc(OCC)c(S(=O)(=O)NCCOC23CC4CC(CC(C4)C2)C3)c1 was read as NCOA2 inhibitor inactive, Gli-Sufu block inactive, NCOA3 inh inactive, SRC1 inh inactive, NR2F2 inh inactive, LRH-1 inv ag inactive, Gli antag conf inactive, SufuKO cytotox 31 and Wnt3a counter inactive.
`COC(=O)c1cc2c(c3c4cc(F)ccc4n(S(=O)(=O)c4cccc(C)c4)c13)C(=O)N(Cc1ccc(C(F)(F)F)cc1)C2` gave NCOA2 inhibitor inactive and NR2F2 inh inactive.
COc1ccc(NC(=O)/C(C#N)=C\c2cc(C)n(-c3ccc4c(c3)OCO4)c2C)cc1 was read as NCOA2 inhibitor inactive, Gli-Sufu block 64, NCOA3 inh inactive, SRC1 inh inactive, NR2F2 inh inactive, LRH-1 inv ag inactive, Gli antag conf 56, SufuKO cytotox 56 and Wnt3a counter inactive.
Screening Cc1ccccc1CN1CCCCC(NC(=O)Nc2ccccc2)C1=O (stereo unspecified) returned NCOA2 inhibitor inactive and NR2F2 inh inactive.
For C=CCN1[C@H](CC(C)C)COc2cc(N3CCSCC3)ccc2S1(=O)=O the results were NCOA2 inhibitor inactive and NR2F2 inh inactive.
CC(=O)N[C@H]1C[C@@H]2O[C@H](CO)CC[C@@H]2O[C@@H]1CCc1ccc(-c2ccc(F)cc2)cc1 was read as NCOA2 inhibitor inactive and NR2F2 inh inactive.
N#Cc1ccc(-c2cccnc2)nc1SCC(=O)Nc1sc2c(c1C#N)CCC2 was read as Gli-Sufu block inactive, NCOA3 inh inactive, SRC1 inh inactive and LRH-1 inv ag inactive.
CC(C)C[C@H]1CN=C(N(C)C)N1CCCCc1ccccc1 was read as NCOA2 inhibitor inactive, Gli-Sufu block 60.5, NCOA3 inh inactive, SRC1 inh inactive, NR2F2 inh inactive, LRH-1 inv ag inactive, Gli antag conf 62.0, SufuKO cytotox inactive and Wnt3a counter inactive.
C[C@H]1CN=C(N(C)C)N1CCCCc1ccccc1 was read as NCOA2 inhibitor inactive, Gli-Sufu block inactive, NCOA3 inh inactive, SRC1 inh inactive, NR2F2 inh inactive and LRH-1 inv ag inactive.
For COc1cnn(-c2cccc(C)c2)c(=O)c1Cl the results were NCOA2 inhibitor inactive, Gli-Sufu block inactive, NCOA3 inh inactive, SRC1 inh inactive, NR2F2 inh inactive, LRH-1 inv ag inactive, Gli antag conf inactive, SufuKO cytotox inactive and Wnt3a counter inactive.
COCc1cn(-c2ccc3c(c2)[C@@]2(CC(=O)N(C)C2c2ccccc2)C(=O)N3CC(C)C)nn1 (stereo partly specified) was read as NCOA2 inhibitor inactive and NR2F2 inh inactive.

Screens: PubChem, several laboratories
